Compounds with a hit are over-represented: about 2.6% of the library has one in this group of screens.
pPAFAH FP inh = pPAFAH (human) enzyme inhibition; recombinant pPAFAH, FP-rhodamine probe fluorescence polarization; inhibition, % at 3.39 µM; AID 463082; actives 1.5% (n = 330,000); Q13093;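 active = inhibition above the mean inhibition across the screen plus 3 SD, cut at about 25% in these data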;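 also: inhibitors block binding of the rhodamine activity-based probe so polarization drops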
PAFAH1B3 FP inh = blocks human PAF acetylhydrolase 1B catalytic subunit 3. Q15102. recombinant PAFAH1B3, FP-rhodamine probe, fluorescence polarization. inhibition, % at 3.39 µM. actives 0.28% (n = 340,000). AID 492972;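 active = inhibition above the screen-wide average of all tested compounds plus 3 SD, cut at about 25% in these data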
Target sequence (Q15102 whole entry, looked up): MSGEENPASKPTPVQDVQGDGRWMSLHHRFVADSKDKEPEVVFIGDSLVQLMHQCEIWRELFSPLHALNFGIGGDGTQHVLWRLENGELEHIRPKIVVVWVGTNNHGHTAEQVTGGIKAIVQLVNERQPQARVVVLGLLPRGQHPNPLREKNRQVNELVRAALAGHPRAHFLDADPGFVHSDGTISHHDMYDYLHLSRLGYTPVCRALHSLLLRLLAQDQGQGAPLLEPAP
PKA-R1A act = activators of PKA-R1A complex. P00514+P68181. actives 0.083% (n = 340,000). activation, % at 11.4 µM. PKA-R1A dissociation, Cy5-IP20 fluorescence polarization; scaled: DMSO 0%, 113 µM cGMP 100%;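 active = percent activation above the mean of all tested compounds plus 3 SD, cut at about 19% in these data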;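 also: higher means more PKAc released from R1A so a rise in polarization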
PAFAH2 inh = PAFAH2 (human) inhibition; recombinant PAFAH2, FP-rhodamine activity probe, fluorescence polarization; inhibition, % at 3.39 µM; actives 0.99% (n = 340,000); AID 492956;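 active = inhibition above the mean over all tested compounds plus 3 SD, cut at about 30% in these data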;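 also: inhibitors block probe labeling of enzyme so polarization drops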
PKA-R2B act = PKA-R2B complex activation; PKA-R2B holoenzyme dissociation, Cy5-IP20 fluorescence polarization; R2B truncated from residue 108, S112A mutant; 0% DMSO only, 100% 113 µM cGMP; AID 504700; activation, % at 11.4 µM; actives 0.079% (n = 340,000);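 active = activation above a cutoff set at the mean over all compounds plus 3 SD, cut at about 18% in these data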;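 also: higher means more holoenzyme dissociation and a rise in polarization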
PAFAH1B2 FP inh = blocks human PAF acetylhydrolase 1b catalytic subunit 2; AID 492953; P68402; actives 1.2% (n = 340,000); inhibition, % at 3.39 µM; recombinant PAFAH1B2, FP-rhodamine activity probe, fluorescence polarization;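 active = inhibition above the mean of all tested compounds plus 3 SD, cut at about 24% in these data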
R2B FP artifact = counter-screen for PKA-R2B activators: fluorescence polarization artifacts; actives 6% (n = 270); activation, % at 11.4 µM; FP artifact counterscreen; AID 504796; shares compounds with PKA-R2B act; in the data active = activation above about 20%;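 also: Cy5 labelled IP20 peptide probe with compound but no PKA protein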
PKA-R2B confirm = PKA-R2B complex activation, confirmation. shares compounds with PKA-R2B act. fluorescence polarization. activation, % at 11.4 µM. actives 9% (n = 270). AID 504797; in the data active = activation above about 19%
R1A FP artifact = FP assay interference, PKA-R1A counter-screen; shares compounds with PKA-R1A act; activation, % at 11.4 µM; AID 504799; Cy5-IP20 peptide alone, fluorescence polarization artifact counterscreen; actives 7% (n = 280);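 active = mean activation over triplicate runs exceeds the adjusted cutoff derived for the parent primary screen, cut at about 19% in these data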;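 also: no PKA protein present so any polarization rise reflects compound interference; higher means stronger polarization artifact and likely false positive in parent screen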
PKA-R1A confirm = PKA-R1A complex activation, confirmation | Cy5-IP20 fluorescence polarization, PKA-R1A holoenzyme dissociation | activation, % at 11.4 µM | shares compounds with PKA-R1A act | actives 9% (n = 280);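 active = mean activation over replicate wells exceeds the adjusted hit threshold taken from the earlier primary screen, cut at about 20% in these data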
Target sequence (P00514 whole entry, looked up): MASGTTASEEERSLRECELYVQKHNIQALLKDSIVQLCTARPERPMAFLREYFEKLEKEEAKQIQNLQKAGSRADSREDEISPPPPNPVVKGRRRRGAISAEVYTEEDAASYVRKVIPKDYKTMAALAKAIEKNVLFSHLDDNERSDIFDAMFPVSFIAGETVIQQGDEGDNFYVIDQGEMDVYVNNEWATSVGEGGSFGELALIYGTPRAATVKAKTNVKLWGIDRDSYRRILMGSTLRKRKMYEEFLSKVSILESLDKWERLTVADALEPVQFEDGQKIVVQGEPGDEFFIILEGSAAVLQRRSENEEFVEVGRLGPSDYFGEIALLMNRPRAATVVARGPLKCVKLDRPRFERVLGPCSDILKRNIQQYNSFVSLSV
Hits are given with their value; – = inactive; · = no result shown.

SMILES | pPAFAH FP inh | PAFAH1B3 FP inh | PKA-R1A act | PAFAH2 inh | PKA-R2B act | PAFAH1B2 FP inh | R1A FP artifact | PKA-R1A confirm | others
COc1ccc(S(=O)(=O)NC2CC2)cc1-n1cnnn1 | – | · | · | · | · | · | · | ·
Clc1ccc2ccc3cccnc3c2n1 | · | – | – | – | – | – | · | ·
COc1ccc(CNC(=O)CNC(=O)c2c(C)nn(C)c2Cl)cc1 | – | – | 19 | – | – | – | – | –
CN(C)c1ccc(C(=O)OCC(=O)Nc2ccc(S(N)(=O)=O)cc2)cc1 | – | – | 46 | – | 48 | – | 58 | 63 | R2B FP artifact=58;PKA-R2B confirm=59
NC(=O)c1ccc(Oc2ccc3ccc(=O)oc3c2)c([N+](=O)[O-])c1 | – | – | – | – | – | – | · | ·
CN(/C(=N/S(=O)(=O)c1cccs1)c1ccccc1)c1ccccc1 | – | – | – | – | – | – | · | ·
C=CCNC(=O)c1ccc(-c2nc(-c3ccccc3)cs2)cc1 | – | – | – | – | – | – | · | ·
CCOP1(=O)OCC2OC(n3cnc4c(N)ncnc43)C(O)C2O1 (configuration not stated) | – | – | 102 | – | 91 | – | – | 76 | R2B FP artifact=–;PKA-R2B confirm=65
CCCCc1ccc(S(=O)(=O)N/N=C(/C)c2ccncc2)cc1 | – | – | – | – | – | – | · | ·
COc1ccc(CC(=O)OCC(=O)Nc2ccc3c(c2)OCCO3)cc1OC | – | – | – | – | – | – | · | ·
Nc1ncnc2c1nc(Br)n2[C@@H]1O[C@@H]2COP(=O)(O)O[C@H]2[C@H]1O | – | – | 117 | – | 107 | – | – | 106 | R2B FP artifact=–;PKA-R2B confirm=98
COc1ccc(S(=O)(=O)Nc2c(C)cccc2C)cc1-n1cnnn1 | – | – | 19 | – | – | – | – | –
CC1=C/C(=C(/c2cc(C)c(O)c(Br)c2)c2ccccc2S(=O)(=O)O)C=C(Br)C1=O | – | – | 35 | – | 28 | – | 51 | 49 | R2B FP artifact=51;PKA-R2B confirm=46
O=C(NCc1ccccc1Cl)c1ccc(S(=O)(=O)Nc2cccc(C(F)(F)F)c2)cc1 | – | – | 22 | – | – | – | 26 | 22
CC(C)=C(C#N)c1nc2ccccc2s1 | – | – | – | – | – | – | · | ·
CCOC(=O)c1c(-c2ccc(F)cc2)csc1NC(=O)C1CC=CCC1C(=O)O (configuration not stated) | – | – | – | – | – | – | · | ·
COc1cc(N)c(Cl)cc1C(=O)OCC(=O)NCC1CCCO1 (configuration not stated) | – | – | – | – | – | – | · | ·
Nc1nc2c(nc(Br)n2[C@@H]2O[C@@H]3COP(=O)(O)O[C@H]3[C@H]2O)c(=O)[nH]1 | – | – | 53 | – | 77 | – | – | 50 | R2B FP artifact=–;PKA-R2B confirm=78
O=C(COC(=O)CNC(=O)c1ccccc1F)Nc1ccc2c(c1)OCCO2 | – | – | – | – | – | – | · | ·
CCCCOc1ccc(C(=O)Nn2c(-c3cccs3)nc3ccccc3c2=O)cc1 | – | – | 19 | – | – | – | – | –
O=C1N(C2CCCC2)C[C@@H]2C[C@@H](c3cccn3-c3ccccn3)N3CCC[C@@]123 | – | – | 20 | – | – | – | – | –
O=C(CSC(=S)N1CCCCC1)c1ccccc1 | – | – | 20 | – | – | – | – | –
Nc1nnnn1/N=C/c1ccccn1 | – | – | 21 | – | – | – | – | –
CC(=O)c1ccc(N2CCC(C)CC2)c(F)c1 | – | – | 20 | – | – | – | – | –
O=C(CC1CCCC1)N1CCN(S(=O)(=O)c2c(F)cccc2F)CC1 | · | · | – | · | – | · | · | ·
SMILES | pPAFAH FP inh | PAFAH1B3 FP inh | PKA-R1A act | PAFAH2 inh | PKA-R2B act | PAFAH1B2 FP inh | R1A FP artifact | PKA-R1A confirm | others
COc1ccc2[nH]c(=O)c(CN(C(=O)c3ccccn3)c3ccccc3)cc2c1 | – | – | 20 | – | – | – | – | –
CC(C)CCOc1ccc(C(=O)N2CCCC2C(=O)O)cc1 (configuration not stated) | – | – | 20 | – | – | – | – | –
CCC(O)(CC)C(=O)N(Nc1ccc(C)cc1)c1ccc(C)cc1 | – | – | 21 | – | – | – | – | –
Cc1cc(C)c(C)c(S(=O)(=O)N2CCC(C(=O)NNC(=O)c3ccccc3O)CC2)c1C | – | – | 47 | – | 46 | – | 53 | 45 | R2B FP artifact=53;PKA-R2B confirm=44
CC1=CC(=O)C2(C)C(C)=C(C)C12C (configuration not stated) | · | · | – | · | – | · | · | ·
COC(=O)[C@]1(Cc2ccccc2)N[C@H](CN(C)S(=O)(=O)c2ccc(C(C)(C)C)cc2)[C@@H]2C(=O)N(Cc3ccccc3)C(=O)[C@@H]21 | – | – | – | – | – | – | · | ·
Cc1oc2ccc(OCc3c(F)cccc3Cl)cc2c1C(=O)O | – | – | 51 | – | 27 | – | 45 | 51 | R2B FP artifact=45;PKA-R2B confirm=52
Cc1c(-c2ccccc2)[n+](=O)c(-c2ccc(Cl)cc2)c(C)n1[O-] | – | – | 19 | – | – | – | – | –
O=C(OCc1c(Cl)cccc1Cl)c1cnccn1 | – | – | – | – | – | – | · | ·
CCOC(=O)N1CCC(NC(=O)CCC(=O)N2CCOc3ccc(Cl)cc32)CC1 | – | – | 21 | – | – | – | – | –
N#C/C(=C/c1ccco1)C(N)=S | 33 | – | 19 | 34 | – | – | – | –
Cc1cc(=O)n2[nH]c(NCc3c(F)cccc3Cl)nc2n1 | – | – | 60 | – | 72 | – | 103 | 100 | R2B FP artifact=103;PKA-R2B confirm=93
O=C(O)Cc1ccc(NC(=O)Nc2ccc3c(c2)OCO3)cc1 | · | – | – | – | – | – | · | ·
CCN(CC)c1ccc(C(=C2C=CC(=[N+](CC)CC)C=C2)c2ccc(S(=O)(=O)O)cc2S(=O)(=O)[O-])cc1 | · | – | 34 | – | 39 | – | 49 | 52 | R2B FP artifact=49;PKA-R2B confirm=48
Cc1cc(C(=O)OCC(=O)N2CCCCCC2)ccc1[N+](=O)[O-] | – | – | – | – | – | – | · | ·
Cc1noc(C)c1S(=O)(=O)N1CCCC(C(=O)NCCc2ccccc2)C1 (configuration not stated) | – | – | – | – | – | – | · | ·
C[C@@H]1CN([C@@H](C)CO)S(=O)(=O)c2ccc(Br)cc2O[C@H]1CN(C)Cc1ccc(-c2ccccc2)cc1 | · | · | – | · | – | · | · | ·

Screening results: PubChem, The Scripps Research Institute Molecular Screening Center
